Bioassay records as filed in PubChem BioAssay.
Rows were chosen to be rich in hits. Some 10% of all compounds tested hit in one or more screens of this group.
L3MBTL1 block: L3MBTL1 (human) inhibition; Q9Y468; AlphaScreen L3MBTL1–H3K9me1 peptide binding; Potency, µM (doses to about 57.1 µM), inactives show at the highest dose activity, negative = inhibition, most hits filed as inhibitors; hit rate 0.66% among 230,000; AID 485360; also: % is scaled to controls: 0 for no effect and ±100 for the full control effect; nearly all actives have a fitted effect of over 60% in size
Target sequence (Q9Y468 whole entry, looked up): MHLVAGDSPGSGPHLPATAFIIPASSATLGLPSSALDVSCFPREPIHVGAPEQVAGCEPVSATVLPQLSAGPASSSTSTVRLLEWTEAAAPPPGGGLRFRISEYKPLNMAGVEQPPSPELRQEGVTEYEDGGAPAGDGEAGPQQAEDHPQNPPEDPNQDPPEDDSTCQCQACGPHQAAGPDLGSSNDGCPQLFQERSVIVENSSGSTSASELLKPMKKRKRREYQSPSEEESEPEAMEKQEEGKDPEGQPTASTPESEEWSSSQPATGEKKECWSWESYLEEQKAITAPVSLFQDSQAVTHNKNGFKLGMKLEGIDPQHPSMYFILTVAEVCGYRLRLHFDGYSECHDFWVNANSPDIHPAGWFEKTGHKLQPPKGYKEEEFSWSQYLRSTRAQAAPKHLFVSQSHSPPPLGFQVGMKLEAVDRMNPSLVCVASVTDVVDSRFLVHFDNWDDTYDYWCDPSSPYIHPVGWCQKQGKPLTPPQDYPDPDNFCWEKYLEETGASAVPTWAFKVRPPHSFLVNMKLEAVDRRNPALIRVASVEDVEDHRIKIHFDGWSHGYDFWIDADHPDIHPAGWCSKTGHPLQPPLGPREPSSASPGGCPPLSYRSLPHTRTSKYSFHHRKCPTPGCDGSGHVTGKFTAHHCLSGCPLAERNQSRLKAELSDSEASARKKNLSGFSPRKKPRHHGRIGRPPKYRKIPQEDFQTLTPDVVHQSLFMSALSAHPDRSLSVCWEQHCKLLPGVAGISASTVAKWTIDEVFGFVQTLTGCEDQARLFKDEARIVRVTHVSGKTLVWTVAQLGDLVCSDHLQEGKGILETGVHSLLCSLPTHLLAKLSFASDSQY
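L3MBTL1 (50 nM) pre-complexed 30 min with biotinylated H3(1-15)K9me1 peptide (75 nM), then compounds added for 30 min at room temperature; AlphaScreen streptavidin donor/nickel chelate acceptor beads (10 ug/mL final) read after 30 min dark incubation.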
HP1b binding inh: blocks HP1-beta chromodomain binding to methylated histone tails; P83916; AlphaScreen HP1-beta / biotin-H3K9me3 peptide binding; Potency, µM (series often up to 114 µM), inactives show at the top dose activity change, negative = inhibition, most hits filed as inhibitors; hit rate 0.56% among 390,000; also: nearly all actives have a fitted effect of over 70% in size
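Compound inhibition of the preformed complex between 50 nM HP1-beta and 50 nM biotinylated H3K9me3 peptide was read by AlphaScreen. Buffer was PBS pH 7.4 with 0.01% Tween-20. Incubations ran 30 min at room temperature, with 10 ug/mL donor/acceptor beads.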
G9a block: blocks human histone lysine methyltransferase G9a; Q96KQ7; G9a H3K9 monomethylation, AlphaScreen, 2 h; Potency, µM (doses to about 102 µM), inactives show at the top dose activity, negative = inhibition, most hits filed as inhibitors; hit rate 8.8% among 350,000; AID 504332; also: % is scaled to controls: 0 for no effect and ±100 for the full control effect; nearly all actives have a fitted effect of over 75% in size
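AlphaScreen read-out: biotin-H3K9 peptide (500 nM) methylation by 20 nM enzyme with 20 uM SAM, 2 h at room temperature after 15 min compound preincubation; anti-monomethyl H3K9 antibody plus donor/acceptor beads, 10 min dark.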
BAZ2B inh: inhibitors of human BAZ2B bromodomain; hit rate 4.4% among 360,000; Q9UIF8; AID 504333; AlphaScreen BAZ2B-H3K14Ac peptide displacement; Potency, µM (titrated, usually from 114 µM), without a hit: top-dose activity change, negative = inhibition, actives largely listed as inhibitors; also: % is scaled to controls: 0 for no effect and ±100 for the full control effect; nearly all actives have a fitted effect of over 60% in size
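In this displacement format the biotinylated H3(5-23) peptide acetylated at Lys14 serves as ligand at 50 nM, with BAZ2B at 50 nM in PBS pH 7.4 containing 0.01% Tween-20. Donor and acceptor beads are 10 ug/mL final.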
GLS inh: inhibitors of human glutaminase (GLS) | O94925 | GLS enzymatic activity, qHTS titration | Potency, µM (doses to about 45.5 µM), inactives show at the top dose activity change, negative = inhibition, most hits filed as inhibitors | hit rate 0.21% among 410,000 | AID 624170; also: % is scaled to controls: 0 for no effect and ±100 for the full control effect
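Compounds were pin-transferred onto hKGA, after which L-glutamine (1 mM solution) and a detection mix of glutamate oxidase, HRP and Amplex Red were added. Initial and 30 min RT fluorescence reads were collected.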
JMJD2A Tudor: JMJD2A Tudor domain (human) inhibition | O75164 | AlphaScreen JMJD2A-Tudor / H3K4me3 peptide binding | Potency, µM (doses to about 114 µM), for the others: at the top dose activity change, negative = inhibition, actives largely listed as inhibitors | hit rate 4.4% among 390,000 | AID 504339; also: % is scaled to controls: 0 for no effect and ±100 for the full control effect; nearly all actives have a fitted effect of over 50% in size
* hit, by the source's call; ? = inconclusive; . = not tested or not shown; [ ] = remark or other dose. Calls follow the shape of the dose curve; as a rule, active = well fitted curve in the direction sought with a large enough effect; inconclusive = small, poorly fitted or top-dose-only effect, or another doubt; inactive = no such curve, though single readings can be large; an effect the other way counts as inactive or inconclusive. Potency is read from the fitted curve at half-maximal effect.

SMILES	L3MBTL1 block	HP1b binding inh	G9a block	BAZ2B inh	GLS inh	JMJD2A Tudor
COCCCn1c(C23CC4CC(CC(C4)C2)C3)n[nH]c1=S	0%	6%	.	4%	?	7.9µM*
O=C(NCC1CCCO1)c1ccc(COc2ccc(F)cc2)o1 (stereo not given)	.	44%	-43%[12.7 µM]	-10%	2%	-5%
COc1cccc(NC(=O)CC2C(=O)OCCN2Cc2ccccc2)c1 (stereo not given)	.	87%	-32%[59 µM]	0%	0%	-8%
CCC(CC)c1nn2c(=O)cc(COc3ccc(NC(=O)c4cccc(C)c4)cc3)nc2s1	.	48%	26%[59 µM]	2%	1%	-6%
CNc1nc(-c2ccc3c(c2)CCN3C(=O)c2ccccc2F)cs1	-3%	?	50µM*	50µM*	11%	?
CCS(=O)(=O)N1Cc2ccccc2CC1C(=O)NCC12CC3CC(CC(C3)C1)C2 (stereo not given)	.	1%	-29%[12.7 µM]	5%	2%	-12%
COc1ccc(-n2c(=O)c(-c3cc(F)cc(F)c3)nc3cncnc32)cc1	.	.	2%[0.501 µM]	.	.	.
CCOC(=O)/C=C/c1cc(F)c(S(=O)(=O)N2CCN(S(=O)(=O)c3ccc4c(c3)OCCO4)CC2)cc1F	.	.	.	.	.	-4%
Cc1ccc(Nc2ccc(S(=O)(=O)N3CCOCC3)cc2[N+](=O)[O-])cc1C	?	?	?	11µM*	-4%	?
CCOc1ccc(NC(=O)CCS(=O)(=O)c2cc3c4c(c2)CCN4C(=O)CC3)cc1	.	17%	-31%[59 µM]	-9%	9%	-7%
COC(=O)c1sc(N2C(=O)c3oc4ccccc4c(=O)c3C2c2cccc(O)c2)nc1C (stereo not given)	.	0%	-12%	-4%	1%	-14%
Cc1ccc2cccc(NC(=O)c3ccc(C#N)cc3F)c2n1	.	21%	0%[59 µM]	-8%	7%	-11%
C=CCN1CCc2nc(N)sc2CC1	1%	18%	16µM*	-3%	38%	-14%
COc1ccccc1NC(C)=[N+](C)CCNS(=O)(=O)c1ccc(Cl)cc1	.	?	?	25µM*	12%	?
CC(C)c1ccc(NC2CCCN(C(=O)CN3CCCC3=O)C2)cc1 (stereo not given)	.	57%	1%[59 µM]	-21%	0%	-20%
O=C(Cc1ccccc1)c1ccc(O)cc1O	.	26%	.	.	-3%	-7%
O=C(Nc1nc(-c2ccccn2)cs1)c1cc2ccccc2o1	20µM*	31%	-36%	22µM*	8%	25µM*
CC(OC(=O)c1cccc(S(=O)(=O)N2CCCCCC2)c1)C(=O)Nc1ccc(S(N)(=O)=O)cc1 (stereo not given)	-6%	6%	50µM*	-4%	4%	-18%
CCCN1CCc2[nH]c(=S)[nH]c(=O)c2C1	36%	21%	32µM*	14%	5%	?
O=C1C(NS(=O)(=O)c2ccccc2)=C(N2CCN(c3ccc(F)cc3)CC2)C(=O)c2ccccc21	?	10µM*	5.6µM*	4µM*	19%	?
CN1CCN(C(=O)Cn2c(-c3cccs3)cc3cc(Cl)ccc32)CC1	.	26%	-39%[59 µM]	-15%	1%	-21%
CCCOc1ccc(/C=N/Nc2cccc([N+](=O)[O-])c2)c(O)c1	-4%	18%	?	11%	-28%	-10%
C#CCOCCOCCOCCNc1nc(N2CCN(C(=O)C(Cc3cc4ccccc4[nH]3)n3cc(C(N)Cc4ccc(O)cc4)nn3)CC2)nc(N2CCN(C(=O)C(CCC(=O)O)n3cc(C(N)C(C)CC)nn3)CC2)n1 (stereo not given)	25µM*	-6%	-29%[2.33 µM]	32µM*	15%	45µM*
Cc1ccc(NC(=O)CCCN2C(=O)/C(=C/C=C/c3ccccc3)SC2=S)cc1	-5%	-24%	-2%[59 µM]	-11%	0%	-12%[57.1 µM]
Cc1cccc(-n2c(-c3csc(C)c3)n[nH]c2=S)c1	.	?	0.32µM*	-33%	?	11µM*
SMILES	L3MBTL1 block	HP1b binding inh	G9a block	BAZ2B inh	GLS inh	JMJD2A Tudor
O=C1NC(=S)S/C1=C\C=C\c1ccc([N+](=O)[O-])o1	.	?	.	11µM*	2%	16µM*
CN(Cc1ccccc1)S(=O)(=O)c1ccc2[nH]c3c(c2c1)CCCCC3	.	-9%	?	-31%[57.1 µM]	11%	?
Cc1ccc(-c2c3c(=O)n(C)c(=O)n(C)c3c3c(C)nc4ccccc4n23)cc1	.	47%	-3%[59 µM]	-2%	11%	0%
COc1ccc(Nc2c([N+](=O)[O-])ccc3c2=NC2(CCCCC2)N=3)cc1	?	8.9µM*	10µM*	7.1µM*	19%	16µM*
CC(C(=O)Nc1ccc2c(c1)OCO2)N1CCC(N2CCCCC2)CC1 (stereo not given)	-9%	-26%	?	50µM*	1%	25µM*
CCc1ccc(NC(=O)c2ccc3c(O)c(S(=O)(=O)c4ccc(Cl)cc4)c(=O)[nH]c3c2)cc1	.	17%	-1%[59 µM]	-14%	-3%	-24%
CC1Cc2cc(/C(O)=C3/C(=O)C(=O)N(CCCn4ccnc4)C3c3ccco3)ccc2O1 (stereo not given)	0%	-6%	?	?	-12%	32µM*
CCOc1cc(/C=C2\N=C(SC)SC2=O)cc([N+](=O)[O-])c1OC(C)=O	?	45µM*	14µM*	18µM*	?	-11%[11.4 µM]
Nc1c(-c2nc(-c3cccs3)no2)nnn1-c1cccc(F)c1	.	11%	7%[59 µM]	3%	-1%	-15%
O=C(O)c1cc(N2C(=O)C=CC2=O)cc(N2C(=O)C=CC2=O)c1	.	5.6µM*	.	.	?	2.2µM*
C=CCn1c(CNS(=O)(=O)c2ccc(Br)cc2)n[nH]c1=S	.	29%	32µM*	-13%	-24%	28µM*
CC(C)(C)NC(=O)COc1ccc(CNCCc2ccccc2)cc1	9%	32%	17%[12.7 µM]	-17%	-5%	-4%
O=C(CSC1=Nc2ccccc2C2=NC(Cc3ccccc3)C(=O)N12)Nc1ccccc1F (stereo not given)	.	49%	-6%[59 µM]	2%	-4%	-21%
COc1cc(C(=O)OCC(=O)N2CCC(Cc3ccccc3)CC2)cc(OC)c1OC	-1%	40%	8.9µM*	6%	-4%	-2%
CC(=O)c1c(C)n([O-])c2cc(F)c(F)cc2[n+]1=O	2%	52%	2%	-3%	-5%	-8%
Cc1ccc(Cl)cc1N1CCN(C(=O)CSc2cc(=O)n(C)c3ccccc23)CC1	.	16%	-38%[59 µM]	.	13%	?
Cc1ccc(S(=O)(=O)N2Cc3ccccc3CC2C(=O)Nc2ccc3c(c2)OCO3)cc1 (stereo not given)	.	?	?	?	0%	79µM*
Cc1ccc(-c2nc3ccccc3n2C)o1	.	15%	13µM*	-26%	15%	-20%
Cc1cccc(NC(=S)NC(NC(=O)c2ccco2)C(Cl)(Cl)Cl)c1 (stereo not given)	.	30%	14µM*	-28%	-3%	-3%
COc1ccc(NC(=O)C2CCCN(S(=O)(=O)c3ccc(Br)s3)C2)cc1 (stereo not given)	.	19%	?	-4%	6%	-10%
